Data: PubChem BioAssay (NCI)
About 79,000 compounds went through this panel and 15% of them were active in at least one assay; those are over-represented in the sample as a whole. Unmarked numbers belong to inactive results. Cut-off read from the data, not from the text of the source: active = growth inhibition above about 70%; inactive = the rest.

Assay: NCI Yeast Anticancer Drug Screen. Data for the rad50 strain (AID 155);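 note: 0% = growth of vehicle-only cultures of the same strain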
Conditions: S. cerevisiae rad50 strain growth inhibition; at 50.0 µM; active compounds read high
Summary of the method: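 Yeast carrying a defined DNA repair defect were exposed to test compounds, and growth was compared with vehicle-treated controls to give percent inhibition.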
For C=CCOC(=O)NC(CCC(=O)OC)C(=O)O (stereo not drawn), the growth inhibition was -0.5%.
In the case of Cc1ccc(/C=C/C(=O)c2c([O-])on[n+]2-c2ccccc2)cc1, the growth inhibition is reported as 2.6%.
For COC(=O)c1cc(C)c(C)c2c1NC(=O)CNC2=O, the growth inhibition was -4.1%.
Molecule CCOC(=O)C1C(NNC(N)=O)CN(C(=O)OCC)C1C(=O)OCC (stereo not drawn) has a growth inhibition of -9.2%.
Molecule CCOC(=O)/C=C(/C)C#N has a growth inhibition of -9.65%.
N#Cc1ccccc1C#N showed a growth inhibition of -0.8%.
C[N+](C)(C)c1ccc(C(N)C(=O)O)cc1 (stereo not drawn) gave a growth inhibition of -7.7%.
Molecule O=C(O)CCC(=O)Nc1cccc(C(F)(F)F)c1 has a growth inhibition of -5.9%.
In the case of C=C(C(N)=O)c1ccc([N+](=O)[O-])o1, the growth inhibition is reported as 52.4%.
In the case of CCCCN(CCCC)c1ccc(S(=O)(=O)c2ccc(N(CCCC)CCCC)cc2)cc1, the growth inhibition is reported as 19.1%.
Oc1ccccc1C=Nc1ccc(N2CCOCC2)cc1 gave a growth inhibition of 2.65%.
Molecule COC(=O)C[C@H](C)[C@H](C)CC(=O)O has a growth inhibition of -17.6%.
With CC1CN(C(=O)/C=C/C(=O)OC2CCCCC2)C(C)CN1C(=O)/C=C/C(=O)OC1CCCCC1 (stereo not drawn) the growth inhibition was 0.2%.
With COC(=O)c1csnn1 the growth inhibition was 1.2%.
In the case of Cc1cccc(CC(N)C(=O)O)c1 (stereo not drawn), the growth inhibition is reported as -5.15%.
In the case of NC(=O)c1ccc(S(=O)(=NS(=O)(=O)c2ccccc2)c2ccc(C(N)=O)cc2)cc1, the growth inhibition is reported as 4.2%.
With COC(=O)c1nc2n[nH]c(N)c2c2c1CCCCCCCCCC2 the growth inhibition was 7.35%.
CC(CCC(=O)O)C1CCC2C3CCC4CCCCC4(C)C3CCC12C (stereo not drawn) gave a growth inhibition of 8.4%.
